Results from PubChem BioAssay (NCATS).
Records with an inconclusive call do not appear. Active and inactive are the calls of the source. Calls come from the whole dose curve; as a rule, active = well fitted inhibition curve with a large enough effect in the repeat runs; inconclusive = weak or mixed curves; inactive = flat fitted curve, though single readings scatter.

Each compound was assayed against Cytochrome P450 2D6 (Homo sapiens) (UniProt P10635) (assay: Cytochrome P450 family 2 subfamily D member 6 (CYP2D6) small molecule antagonists: luciferase biochemical (cell-free) qHTS assay (AID 1645840; note: nearly all actives have a fitted effect of over 55% in size)). Conditions: P450-Glo CYP2D6 enzyme, luciferin luminescence, 1 h; series mostly up to 57.4 µM; activity change, negative = inhibition: at the top concentration.
Sequence of Cytochrome P450 2D6 (Homo sapiens) (P10635 whole entry, looked up): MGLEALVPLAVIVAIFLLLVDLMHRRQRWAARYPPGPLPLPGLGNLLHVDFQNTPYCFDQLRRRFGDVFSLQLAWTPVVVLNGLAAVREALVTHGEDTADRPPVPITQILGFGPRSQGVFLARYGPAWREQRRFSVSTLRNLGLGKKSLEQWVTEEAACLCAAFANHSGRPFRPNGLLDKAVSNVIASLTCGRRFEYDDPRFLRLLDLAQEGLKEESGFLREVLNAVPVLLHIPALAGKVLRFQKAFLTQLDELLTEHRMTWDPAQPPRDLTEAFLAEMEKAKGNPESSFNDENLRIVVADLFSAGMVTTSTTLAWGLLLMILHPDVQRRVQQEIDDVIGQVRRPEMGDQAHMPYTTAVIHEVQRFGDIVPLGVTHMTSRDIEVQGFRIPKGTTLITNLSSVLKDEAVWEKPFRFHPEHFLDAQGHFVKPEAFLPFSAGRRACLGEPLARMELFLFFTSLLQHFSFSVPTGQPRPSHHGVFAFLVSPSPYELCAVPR
Outline: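 P450-Glo CYP2D6 system: proluciferin substrate converted by enzyme to luciferin, read by luminescence proportional to activity. Enzyme-substrate mix with compound 10 min at room temperature, then NADPH regeneration 1 h before detection reagent.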
% is set by controls: 0 for no effect and ±100 for the full control effect; potency is the fitted concentration of half-maximal effect.

Compound | activity change, negative = inhibition | Potency
CC(=O)c1ccc(OCC(=O)N2CCCCC2)cc1 | 2.34% (inactive) | 
Cc1ccc(C(=O)c2ccc(CC(=O)O)n2C)cc1 |  | inactive
O=C(O)/C=C\C(=O)O | -10% (inactive) | 
[O-][n+]1ccccc1SSc1cccc[n+]1[O-] |  | 1.34 µM (active)
N=C(N)N | 8.6% (inactive) | 
Nc1c(CC(=O)O)cccc1C(=O)c1ccc(Br)cc1 | 4.69% (inactive) | 
Nc1ccc(O)c([N+](=O)[O-])c1 |  | 32.9 µM (active)
CCOC(=O)c1ccccc1O | 12.3% (inactive) | 
C=CCCCCCCCCC(=O)O | -1.84% (inactive) | 
CC(C(=O)O)c1ccc2c(c1)[nH]c1ccc(Cl)cc12 (stereo not drawn) | 3.82% (inactive) | 
CC1(C)S[C@@H]2[C@H](NC(=O)[C@H](N)c3ccccc3)C(=O)N2[C@H]1C(=O)O | -7.17% (inactive) | 
CO[C@@]1(NC(=O)Cc2cccs2)C(=O)N2C(C(=O)O)=C(COC(N)=O)CS[C@@H]21 | -3.38% (inactive) | 
O=Cc1ccc(O)c(O)c1O | -10.8% (inactive) | 
CCCCCCCCCCCC(=O)[O][Sn]([CH2]CCC)([CH2]CCC)[O]C(=O)CCCCCCCCCCC | -14.9% (inactive) | 
Nc1ccc(C(=O)O)c(O)c1 | 0.767% (inactive) | 
CC(=O)SCC(CC(=O)c1ccc(C)cc1)C(=O)O (stereo not drawn) | 2.68% (inactive) | 
O=C(O)c1cc(O)c(O)c(O)c1 | 2.01% (inactive) | 
CC(C(=O)O)c1ccc(C(=O)c2ccccc2)s1 (stereo not drawn) | -18.4% (inactive) | 
